This is a sample that favours compounds with a hit; in the whole collection about 0.94% have one here.
BH1578 lux ind: inducers of Vibrio cholerae quorum light production without autoinducers, primary screen, BH1578 luxS cqsA deficient, single point; V. cholerae BH1578 lux reporter, luminescence, 6 h; activation, % at 18.7 µM; actives 0.16% (n = 350,000); in the data active means activation mostly above about 9.7%, no sharp cut-off
MazF activator: activators of E. coli MazEF toxin-antitoxin RNase, primary screen, biochemical, fluorescence, uHTS | AID 504720, 2011 | activation, % at 20 µM | Endoribonuclease toxin MazF (Escherichia coli (strain K12)), P0AE70 | FAM/BHQ RNA-DNA oligo cleavage fluorescence, 5 h | actives 0.32% (n = 350,000); in the data active means activation above about 50%
Target sequence (P0AE70 whole entry, looked up): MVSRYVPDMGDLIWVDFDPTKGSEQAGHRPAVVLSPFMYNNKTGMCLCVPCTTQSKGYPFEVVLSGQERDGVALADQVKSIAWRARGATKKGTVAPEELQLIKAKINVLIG
Mtb hypoxia rep: PubChem AID 1159583 | M. tuberculosis hypoxia-regulated fluorescent reporter, fluorescence | fluorescence inhibition, % (no concentration beside the values) | actives 0.1% (n = 300,000); in the data active means fluorescence inhibition mostly above about 23%, no sharp cut-off; inactive means mostly below about 17%
SSB-PriA inh: inhibitors of Klebsiella pneumoniae PriA binding to SSB C-terminal tail, primary screen, biochemical, AlphaScreen; actives 0.6% (n = 430,000); PriA–SSB C-terminal tail interaction (Klebsiella pneumoniae); AlphaScreen SSBct-PriA binding, biotinylated peptide; inhibition, % at 33 µM; AID 1272365, 2023; in the data active means inhibition mostly above about 37%, no sharp cut-off; inactive means mostly below about 20%;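 further: plate controls were negative control peptide for no effect and reference peptide for full effect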
Active calls of the source: *; i = inactive; / = no result given; + = active, no number; ! = a repeat was not active.

SMILES | BH1578 lux ind | MazF activator | Mtb hypoxia rep | SSB-PriA inh
O=C(c1ccno1)N1CC(S(=O)(=O)c2ccc(F)cc2)C1 | / | / | / | -12.0
CCOc1ccccc1/C=N/Nc1ccc(S(=O)(=O)Nc2ccccc2OC)cc1[N+](=O)[O-] | / | / | / | i
CSc1ccc(C(=O)Nc2nc(-c3ccccn3)cs2)cc1[N+](=O)[O-] | / | / | / | 33.4
Cc1cc(NC(=O)COc2ccccc2F)n(-c2nc3ccccc3s2)n1 | / | / | / | -21.0
COc1cc([N+](=O)[O-])ccc1-c1ccc(/C=N\n2cnnc2)o1 | -0.4 | 153.8* | / | /
O=[N+]([O-])c1cc(F)c(N2CCCCCC2)cc1N1CCc2ccccc2C1 | / | / | / | 54.8*
Nc1ccc(S(=O)(=O)Nc2cnc3ccccc3n2)cc1 | -0.1 | -2.5 | / | -2.3
Clc1cccc(/C(Cc2nc3ccccc3[nH]2)=N\Nc2ccccc2)c1 | -0.2 | 60.7* | / | /
CCOc1ccc(S(=O)(=O)Nc2ccc(Nc3ccc(-n4cccn4)nn3)cc2)cc1 | / | / | / | 70.0*
CN(C)C(CNc1ccc(S(C)(=O)=O)cc1[N+](=O)[O-])c1ccccc1 (stereo not drawn) | -0.7 | -33.2 | -5.1 | 4.1
COc1ccc(-c2sc3ccccc3c2-c2ccc(OCCN(C)C)cc2)cc1 | i | 11.4 | 46.7* | 24.8
CCOC(=O)CCC(=O)NCCc1csc(-n2nc(C)cc2C)n1 | / | / | / | 0.0
CN(C)CCCN(C(=O)Cc1ccccc1)c1nc2cc3c(cc2s1)OCO3 | / | / | / | -7.0
O=C(Nc1nnc(-c2cc3ccccc3o2)o1)c1cccc(Cl)c1 | / | / | / | 3.0
CC1(C)C2CCC1(CS(=O)(=O)NCC(O)(c1ccccc1)C1CC1)C(=O)C2 (stereo not drawn) | / | / | / | -2.0
CCc1cccc2sc(N(CCN(C)C)C(=O)c3cccc(SC)c3)nc12 | / | / | / | 42.0*
O=S(=O)(c1ccc(Cl)cc1)c1nc(-c2cccs2)oc1N1CCOCC1 | / | / | / | 44.0*
COc1cccc(NC(=O)c2ccc(-c3ccc([N+](=O)[O-])cc3)o2)c1 | i | 275.9* | 5.5 | 8.9
Cc1cc(C)c2sc(N3CCN(C(=O)Cc4ccc(F)cc4)CC3)nc2c1 | / | / | / | -6.0
Oc1cccc(C=NNc2ccccn2)c1 | -1.3 | 8.3 | / | 2.8
O=[N+]([O-])c1ccc(-c2cnc(SCc3ccccc3Cl)[nH]2)cc1 | 0.7 | 12.8 | 11.1 | 38.9*
N#Cc1nc(-c2ccc(F)cc2)oc1N1CCCCC1 | -8.3 | 4.6 | -9.6 | 10.2
CN(CC(=O)Nc1ccccc1Cl)CC(=O)N(C)c1c(N)n(Cc2ccccc2)c(=O)[nH]c1=O | -4.3 | 0.2 | -24.5 | 5.4
CN(C)CCN(C(=O)c1ccc(S(=O)(=O)N(C)c2ccccc2)cc1)c1nc2cc3c(cc2s1)OCO3 | i | -11.1 | 0.6 | 36.0*
O=C(c1ccccc1F)N1CCC(CSCc2ccco2)CC1 | / | / | / | 12.0
SMILES | BH1578 lux ind | MazF activator | Mtb hypoxia rep | SSB-PriA inh
COc1ccccc1N=c1oc2c(OC)cccc2cc1C(=O)NCc1ccco1 | i | 68.8* | 2.9 | -6.3
CCCCCn1c(NS(=O)(=O)c2ccc(F)cc2)c(C(=O)OCC)c2nc3ccccc3nc21 | / | / | / | 54.8*
CCCN1CCCc2cc(CCNS(=O)(=O)Cc3ccccc3)ccc21 | / | / | / | 94.5*
COc1cn(CC(=O)Nc2ccc(C(N)=O)cc2)c(CO)cc1=O | / | / | / | -10.0
C[C@H]1CCCN(c2c(S(=O)(=O)c3ccccc3)cnc3ccc(F)cc23)C1 | / | / | / | -1.0
CN(C)CCCN(C(=O)c1ccc(S(=O)(=O)N(C)C)cc1)c1nc2cc3c(cc2s1)OCO3 | -0.3 | 11.0 | 7.7 | -0.1
COc1ccc(-c2nc(-c3cccnc3)no2)cc1 | -1.4 | 0.9 | 3.6 | -6.6
C#CCn1cc(C=NNc2nc3ccccc3[nH]2)c2ccccc21 | / | / | 4.3 | 44.0*
O=C(Nc1ccc(Cl)c(C(F)(F)F)c1)c1cn(CC(O)c2ccccc2F)nn1 (stereo not drawn) | / | / | / | -8.0
Cc1ccc(S(=O)(=O)NCCN2CCN(c3ccc(Cl)cc3)CC2)s1 | / | / | / | 33.0
COc1ccc(N2CCCS2(=O)=O)cc1NS(=O)(=O)c1c(C)cc(C)cc1C | / | / | / | -4.0
COc1ccc(OC)c(NC(=O)CSc2nnc(Cc3cccn3C)n2CCc2ccccc2)c1 | -0.5 | -1.2 | 4.7 | 33.3
COc1cc(C(=O)Oc2cc(N)n(S(=O)(=O)c3ccccc3)n2)cc(OC)c1OC | -0.4 | 27.2 | -4.0 | 5.5
N#Cc1c2ccccc2nc2ccccc12 | i | 2.9 | 61.5* | 2.2
O=C(Nc1nc(-c2ccccn2)cs1)c1ccc(N2CCOCC2)c([N+](=O)[O-])c1 | / | / | / | 91.5*
CC(C)OC(=O)C1C2C=CC3(CN(CC4CCCO4)C(=O)C13)O2 (stereo not drawn) | 20.7* | -9.1 | / | -11.7
CCOC(=O)N1CCN(S(=O)(=O)c2ccc(C(=O)Nc3sc4c(c3C(N)=O)CCN(C(=O)OCC)C4)cc2)CC1 | / | / | / | 0.0
CC(Cc1ccccc1)/[N+]([O-])=C\c1ccc(C(F)(F)F)cc1 (stereo not drawn) | i | -22.6 | / | 46.0*
CN1CCN(c2oc(-c3ccccc3)nc2S(=O)(=O)c2ccc(Br)cc2)CC1 | -0.9 | 6.5 | 8.7 | 39.1*
CCc1nnc(NC(=O)CSc2nc3cc4c(cc3cc2C)OCCO4)s1 | 1.3 | 55.4* | 3.5 | -16.7
CCOC(=O)C(=NNc1ccc([N+](=O)[O-])cc1[N+](=O)[O-])C(=O)OCC | / | / | / | 90.0*
O=C(NCC(c1cccs1)N1CCc2ccccc21)c1ccc2c(c1)OCO2 (stereo not drawn) | / | / | / | 39.0*
O=C(c1csc2nc(-c3ccccc3)cn12)N1CCN(c2ccccc2)CC1 | / | / | / | +
COc1ccccc1Nc1ncccc1[N+](=O)[O-] | -0.2 | 7.9 | 1.2 | 60.4*
CN(C)c1nc(NCc2ccccc2)nc(Oc2ccc(=O)[nH]n2)n1 | 16.7* | 2.5 | 9.9 | -12.8
SMILES | BH1578 lux ind | MazF activator | Mtb hypoxia rep | SSB-PriA inh
Cc1ccc(C)c(C(=O)CSc2cccc3cccnc23)c1 | / | / | / | 107.5*
COc1ccc(OCc2ccc(-c3nc(C#N)c(N4CCC(C(N)=O)CC4)o3)o2)cc1 | / | / | / | 37.0*
CCOc1ccc2nc(N(CCCn3ccnc3)C(=O)c3cccs3)sc2c1 | / | / | / | 40.0*
C#CCn1c(=NC(=O)CSCC(=O)NC2CCCCC2)sc2ccccc21 | / | / | / | 43.0*
O=S(=O)(Nc1cccc2cccnc12)c1ccc(S(=O)(=O)N2CCCC2)cc1 | i | -7.4 | 5.6 | 44.9*
O=C(NCc1cc(-c2ccccc2)on1)c1ccco1 | / | / | / | -13.0
O=C(Cc1csc(NC(=O)Nc2ccc(Cl)cc2)n1)NCCc1c[nH]c2ccccc12 | / | / | / | 52.0*
Cc1ccc(NC(=O)C2Nc3cc(C(F)(F)F)ccc3S(=O)(=O)N2)cc1Cl (stereo not drawn) | / | / | / | 10.0
O=C(NCCCn1ccnc1)C(=O)Nc1ccc2c(c1)N(S(=O)(=O)c1cccs1)CCC2 | / | / | / | 51.0*
N=C(N)c1ccc(/C=C/c2ccc(C(=N)N)cc2O)cc1 | 0.6 | 59.6* | 20.8 | 6.5
Cc1nnc(NC(=O)COc2ccc3c(C)cc(=O)oc3c2)s1 | -0.9 | 0.2 | / | -8.5
O=C(c1csc(Nc2ccccc2)n1)N1CCN(c2ccccc2)CC1 | / | / | / | 21.0*
O=[N+]([O-])c1cc(Cl)ccc1Nc1ccc(O)cc1 | / | / | / | 103.3*
